FBW7 act: activators of human E3 ligase FBW7; AlphaScreen FBW7–phospho-cyclin E peptide binding, activator screen; normalized activity (activation), % at 26.1 µM; hit rate 0.13% among 650,000; AID 1259310; in the data active means normalized activity above about 1.9%;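 further: purified mutant Fbw7 with reduced substrate affinity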
MITF inh: human MITF inhibition, primary screen. O75030. AlphaScreen MITF homodimerization, bead proximity signal. inhibition, % at 2.6 µM. hit rate 0.91% among 650,000. AID 1259374; in the data active means inhibition above about 50%
Target sequence (O75030 whole entry, looked up): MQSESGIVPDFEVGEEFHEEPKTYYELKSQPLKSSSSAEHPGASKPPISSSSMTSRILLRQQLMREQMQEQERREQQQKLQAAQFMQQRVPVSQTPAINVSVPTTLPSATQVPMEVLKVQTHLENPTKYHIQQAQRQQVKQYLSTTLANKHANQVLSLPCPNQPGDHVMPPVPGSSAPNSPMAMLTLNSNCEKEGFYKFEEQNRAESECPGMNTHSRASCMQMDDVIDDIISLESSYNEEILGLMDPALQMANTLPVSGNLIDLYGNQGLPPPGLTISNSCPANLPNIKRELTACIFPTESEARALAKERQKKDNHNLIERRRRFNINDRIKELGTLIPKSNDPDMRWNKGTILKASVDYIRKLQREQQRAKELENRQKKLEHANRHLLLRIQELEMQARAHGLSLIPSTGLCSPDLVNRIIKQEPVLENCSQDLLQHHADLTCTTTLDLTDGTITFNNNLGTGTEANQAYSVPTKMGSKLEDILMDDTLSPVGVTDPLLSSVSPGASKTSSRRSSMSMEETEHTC
GPR151 activ: human GPR151 activation. Q8TDV0. PathHunter beta-arrestin GPR151 cells, luminescence. activation, % at 11.2 µM. hit rate 1% among 650,000. AID 1508602; in the data active means activation above about 4.9%
TEAD-YAP block: TEAD-YAP interaction inhibition; HEK-TIYL cells, TEAD-Gal4/YAP UAS-luciferase luminescence; inhibition, % at 9.12 µM; hit rate 1.4% among 640,000; in the data active means inhibition above about 32%
Hits are given with their value; i = inactive. Most compounds without a hit are left out; they make up all but 3.5% or so of the library.

SMILES | FBW7 act | MITF inh | GPR151 activ | TEAD-YAP block
CO[C@H]1/C=C/O[C@@]2(C)Oc3c(C)c(O)c4c(O)c(c(/C=N\N5CCN(C)CC5)c(O)c4c3C2=O)NC(=O)/C(C)=C\C=C\C(C)[C@H](O)[C@@H](C)[C@@H](O)[C@@H](C)[C@@H](OC(C)=O)[C@@H]1C (some centres undefined) | i | i | i | i
Cc1cccc(OS(=O)(=O)c2cn(C)c(=O)n(C)c2=O)c1 | 3.6 | i | i | i
Cc1cccc(N(CC(O)CN(CC(C)C)CC(C)C)S(=O)(=O)c2ccccc2)c1 (centres undefined) | i | i | i | i
CC1CN(CCC(=O)NCCN2CCC(c3ccccc3)C2)Cc2ccccc2O1 (centres undefined) | i | i | i | i
CCOc1ccccc1-c1cc(C(=O)N/N=C(\C)c2cccs2)[nH]n1 | i | i | i | 49
CCOC(=O)c1ccc2nc(C)cc(Nc3cccc(O)c3)c2c1 | i | i | i | 75
COC(=O)c1ccc(NC(=O)CC2C(=O)N(c3ccc(F)cc3)C(=S)N2CCc2ccc(OC)c(OC)c2)cc1 (centres undefined) | i | i | i | i
Nc1c2ccccc2nc2ccccc12 | i | i | i | 74.5
O=C(Nc1nccs1)c1cc2ccccc2o1 | i | i | i | 58
COc1cc(CNc2nccn3c(-c4ccc5ccccc5c4)cnc23)cc(OC)c1OC | 2.0 | i | i | i
CCc1ccc(C2C3=C(Nc4c2c(=O)[nH]c(=O)n4CCOC)c2ccccc2C3=O)cc1 (centres undefined) | i | i | i | 43
O=C1/C(=C\c2ccco2)CCC/C1=C\c1ccco1 | i | 83.0 | i | i
Cc1ccc(Cl)cc1N1CCN(c2c(-c3ccc4c(c3)OCC(=O)N4)c(=O)c2=O)CC1 | i | i | i | 61.1
CCn1c(=N)c(C(=O)NCCOC)cc2c(=O)n3cccc(C)c3nc21 | i | i | i | i
CCN1CCN(Cc2ccc(OC)c(OCc3ccccc3)c2)CC1 | i | i | i | i
O=C(N/N=C/c1cc(Cl)ccc1O)c1cccs1 | i | i | i | 55.4
Cc1c(C(=O)OCCOC(C)C)[nH]c2c1C(=O)CC(C)(C)C2 | i | i | i | i
CN(C)c1ccc(NC(=S)Nc2ccccc2)cc1 | i | i | i | i
COc1ccc(C(=O)N/N=C\c2ccc(Br)cc2)cc1OC | i | i | i | 40
CCOC(=O)c1cc2cccc(NS(=O)(=O)c3ccc(OC)cc3)c2[nH]1 | i | i | i | 52
Cc1c(C(=O)OCCOC(C)C)[nH]c2c1C(=O)CC(c1ccccc1)C2 (centres undefined) | i | i | i | 48.1
CNC(=O)c1cc(F)ccc1Nc1cc(Nc2ccc3c(c2)NC(=O)C3)ncc1C(F)(F)F | i | i | i | 39
COc1ccc(S(=O)(=O)CCC(=O)Nc2nc3ccc(C)cc3s2)cc1 | i | i | i | i
Cn1c2c(c(=O)n(C)c1=O)C(c1cccs1)C1=C(CC(C)(C)CC1=O)N2 (centres undefined) | i | i | i | i
COc1cc(/C=C2/SC(=Nc3ccccc3)NC2=O)ccc1O | i | i | i | i
SMILES | FBW7 act | MITF inh | GPR151 activ | TEAD-YAP block
C/C(Cl)=C/Cn1c(NCCc2ccccc2)nc2c1c(=O)n(C)c(=O)n2C | i | i | i | i
COc1cc(C(=O)N/N=C(\C)Cc2ccccc2)cc(OC)c1OC | i | i | i | 58
CCN1CCCC1CNC(=O)c1sc2ncnc(N(C)c3ccccc3)c2c1C (centres undefined) | i | i | i | i
COc1ccccc1C(=O)NC(=O)CSc1cccc[n+]1[O-] | i | i | i | i
O=C(Nc1ccc(Br)cc1)c1cccc(S(=O)(=O)NCc2ccccc2)c1 | i | i | i | 40.6
C/C(=N\NC(=O)c1ccccc1O)c1cccs1 | i | i | i | 38
CC(=O)NC(c1cccc(Cl)c1)c1cc(Cl)c2cccnc2c1O (centres undefined) | i | i | i | 35.8
O=C(c1ccco1)N1CCCC(c2nc3sc4c(c3c(=O)[nH]2)CCCC4)C1 (centres undefined) | i | i | i | i
C=CCOc1ccc(C(=O)NCc2ccco2)cc1 | i | i | i | i
CN(C)c1ccc(/C=N/Nc2cccc3cccnc23)cc1 | i | i | i | 37
COc1cc(CNC2CCN(Cc3ccccc3)CC2)cc(OC)c1 | i | i | i | i
Cc1ccc(C)c(/C(O)=C2\C(=O)C(=O)N(Cc3cccnc3)C2c2ccccc2F)c1 (centres undefined) | i | i | i | i
